{"source": "PubChem BioAssay (NCATS)", "note": "“And” between values parts separate entries of the source, which are not always exact repeats. Equal entries are not always repeated. The source made the active and inactive calls. Calls follow the shape of the dose curve; as a rule, active = well fitted activation curve with a large enough effect; inconclusive = small, poorly fitted or top-dose-only effect; inactive = flat fitted curve, though single readings scatter."}
{"target": "Peroxisome proliferator-activated receptor alpha (Homo sapiens) (UniProt Q07869)", "sequence (Q07869 whole entry, looked up)": "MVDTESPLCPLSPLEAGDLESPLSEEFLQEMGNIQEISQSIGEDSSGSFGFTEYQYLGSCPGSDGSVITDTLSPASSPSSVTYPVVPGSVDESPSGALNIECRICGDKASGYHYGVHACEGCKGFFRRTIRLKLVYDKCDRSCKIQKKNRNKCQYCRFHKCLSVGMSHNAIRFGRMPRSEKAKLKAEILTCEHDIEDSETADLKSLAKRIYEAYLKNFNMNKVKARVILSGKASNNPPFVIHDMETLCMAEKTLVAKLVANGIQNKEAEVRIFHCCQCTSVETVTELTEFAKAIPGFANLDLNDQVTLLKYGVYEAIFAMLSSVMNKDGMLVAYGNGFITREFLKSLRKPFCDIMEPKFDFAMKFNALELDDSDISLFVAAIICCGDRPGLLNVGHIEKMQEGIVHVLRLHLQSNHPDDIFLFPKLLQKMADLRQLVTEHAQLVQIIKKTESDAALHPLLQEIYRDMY", "test": "qHTS assay for small molecule agonists of the peroxisome proliferator-activated receptor alpha (PPARalpha) signaling pathway (AID 651778); also: % of control where 0% means no effect", "settings": "PathHunter PPARalpha complementation, chemiluminescence, 6 h; hits give high values", "excerpt": "National Center for Advancing Translational Sciences [NCATS]\nNIH Chemical Genomics Center [NCGC]\nU.S. Environmental Protection Agency [EPA]\nNational Institutes of Environmental Health Sciences [NIEHS]\nNational Toxicology Program [NTP]\nThe Peroxisome proliferator-activated receptors (PPARs) are lipid-activated transcription factors of the nuclear receptor superfamily with three distinct subtypes (alpha, garmma and beta/delta). All these subtypes heterodimerize with retinoid X receptor and have different physiological functions. PPARalpha is highly expressed in tissues with high rates of mitochondrial fatty acid oxidation, such as liver, heart, muscle, kidney and cells of the arterial wall. PPARalpha is a major regulator of lipid metabolism and energy homeostasis.\nA cell based assay was used to identify activators of PPARalpha. The assay detects binding of a ligand to PPARalpha leading to its activation, translocation and complementation thus forming a functional enzyme capable of hydrolyzing the substrate molecule and generating chemiluminescent signal.\n2,000 cells in 6 uL/well were dispensed into white wall/solid bottom 1536-well plates using a Multidrop Combi (Thermo Scientific) dispenser. After incubation 37 C and 5% CO2 overnight, 23 nL compound or DMSO only were transferred by a pin tool. The plates were incubated for 6 hr at 37 C and 5% CO2. 3 ul PathHunter detection reagent (Discoverx) was then added to each well and following 60 min incubation at room temperature, chemiluminescence was quantified on a ViewLux CCD-based plate reader."}
{"smiles": "CNc1ccc([N+](=O)[O-])cc1", "max response": "-2.03% (inactive)"}
{"smiles": "FB(F)F", "max response": "-1.82% (inactive)"}
{"smiles": "CC(=C/C=C/C(C)=C/C=C/C=C(C)/C=C/C=C(C)/C=C/C(=O)O)/C=C/C(=O)O", "max response": "2.34% (inactive)"}
{"smiles": "CC/C(C)=N/O", "max response": "1.72% (inactive)"}
{"smiles": "Cc1cc(C)cc([N+](=O)[O-])c1", "max response": "-0.421% (inactive)"}
{"smiles": "O=C1OC(=O)c2cc([N+](=O)[O-])ccc21", "max response": "-4.48% (inactive)"}
{"smiles": "COc1ccc(N=[N+]([O-])c2ccc(OC)cc2)cc1", "max response": "-3.57% (inactive)"}
{"smiles": "C=C(C)OC(C)=O", "max response": "-3.39% (inactive)"}
{"smiles": "CC(C)Nc1ccccc1", "max response": "-3.92% (inactive)"}
{"smiles": "CO[Si](CCCNCCC[Si](OC)(OC)OC)(OC)OC", "max response": "-5.87% (inactive)"}
{"smiles": "C1CCCC1", "max response": "5.92% (inactive)"}
{"smiles": "CC(=O)OCCC(C)C", "max response": "-9.14% (inactive)"}
{"smiles": "C=CC(=O)OCCCC", "max response": "0.0985% (inactive)"}
{"smiles": "C1CCC2OC2C1", "note": "(stereo not given)", "max response": "-2.34% (inactive)"}
{"smiles": "CC1=C(/C=C/C(C)=C/C=C/C(C)=C\\C=O)C(C)(C)CCC1", "max response": "1.33% (inactive)"}
{"smiles": "C/C=C1\\CC2C=CC1C2", "note": "(stereo not given)", "max response": "-5.32% (inactive)"}
{"smiles": "ClCCl", "max response": "-6.14% (inactive)"}
{"smiles": "Cc1ccc(C)c(N)c1", "max response": "7.66% (inactive)"}
{"smiles": "Cc1c(C(=O)O)cccc1[N+](=O)[O-]", "max response": "-0.685% (inactive)"}
{"smiles": "Cc1ccco1", "max response": "-4.89% (inactive)"}
{"smiles": "N#CC1(O)CCCCC1", "max response": "-1.44% (inactive)"}
{"smiles": "CC(C)(C)OC=O", "max response": "-0.442% (inactive)"}
{"smiles": "CC(C)N=C=NC(C)C", "max response": "-2.65% (inactive)"}
{"smiles": "Cc1nc2ccc(Cl)cc2[nH]1", "max response": "-1.28% (inactive)"}
{"smiles": "CCCCOCCOCCOCCCC", "max response": "-5.07% (inactive)"}
{"smiles": "O=Cc1ccc(CO)o1", "max response": "-3.35% (inactive)"}
{"smiles": "O=[N+]([O-])c1ccc(Cl)cc1Cl", "max response": "-1.04% (inactive)"}
{"smiles": "O=Cc1cccc(Br)c1", "max response": "-2.07% (inactive)"}
{"smiles": "CCOc1cccc(N)c1", "max response": "0.865% (inactive)"}
{"smiles": "CCCCCCCN", "max response": "-4.9% (inactive)"}
{"smiles": "O=C(O)c1cc(Cl)cc(Cl)c1", "max response": "-2.98% (inactive)"}
{"smiles": "O=C(O)CNC(=O)c1ccc([N+](=O)[O-])cc1", "max response": "-1.61% (inactive)"}
{"smiles": "CCCCCCO", "max response": "6.04% (inactive)"}
{"smiles": "OC/C(Br)=C(\\Br)CO", "max response": "-6.37% (inactive)"}
{"smiles": "Nc1cccc(C(F)(F)F)c1", "max response": "-0.773% (inactive) and -2.14% (inactive)"}
{"smiles": "CCOC(=O)OCC", "max response": "3.76% (inactive)"}
{"smiles": "Cc1cccc(C(=O)O)c1", "max response": "-3.59% (inactive)"}
{"smiles": "CCCC=O", "max response": "2.48% (inactive)"}
{"smiles": "Nc1cc([N+](=O)[O-])ccc1C(=O)O", "max response": "-7.92% (inactive) and -2.55% (inactive)"}
{"smiles": "C=Cc1ccc(C=C)cc1", "max response": "-4.42% (inactive)"}
